These results are taken from PubChem BioAssay (NCATS).

Records with an inconclusive call do not appear. Active and inactive are the calls of the source. Calls come from the whole dose curve; as a rule, active = well fitted inhibition curve with a large enough effect; inconclusive = small, poorly fitted or top-dose-only effect; inactive = flat fitted curve, though single readings scatter.

Experiment in all cases: qHTS profiling for inhibitors of Plasmodium falciparum proliferation (AID 504749); note: nearly all actives have a fitted effect of over 60% in size
Holding throughout (settings): P. falciparum in erythrocytes, SYBR Green DNA, 72 h; series mostly up to 28.7 µM
A general note: qHTS replaces the single test concentration by a dilution series.

The subject of one assay is CP265. In outline: (§1)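 SYBR Green fluorescence of parasite DNA, read after lysis and overnight dark incubation, measured growth over 72 h in erythrocyte culture at 0.3% parasitemia and 2.5% hematocrit. Data normalised to DMSO and 0.29 uM artemisinin, with plate-drift correction.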
Another assay deals with CP266. The procedure, abridged: as §1
The test system of a further assay is CP268. In outline: as §1
A further assay has as its system CP269. In outline:
as §1

Another assay deals with CP286. In outline: as §1
Another assay concerns CP291. The procedure, abridged:
as §1

For another assay, the system named is CP297. In outline:
as §1

The test system of a further assay is CP305. The procedure, abridged: as §1
A further assay relates to CP315. The procedure, abridged:
as §1

In another assay the test system is CP325. The procedure, abridged:
as §1

The subject of a further assay is CP329. The procedure, abridged:
as §1

In another assay the test system is CP335. The procedure, abridged: as §1
The next assay relates to DFO2036. In outline: as §1
In the next assay the test system is DIV14. The procedure, abridged:
as §1

Another assay deals with DIV17. The procedure, abridged:
as §1

A further assay deals with DIV30. In outline:
as §1

The test system of the next assay is Dd2. The procedure, abridged:
as §1

For another assay, the system named is ECU. The procedure, abridged: as §1
In a further assay the test system is FAB9. In outline: as §1
Another assay concerns GB4. The procedure, abridged: as §1
Potency is the fitted concentration of half-maximal effect.

In the case of `NS(=O)(=O)c1cc2c(cc1Cl)NCNS2(=O)=O`, the Potency result with CP265, with CP266, in the assay on CP268, in the assay with CP269, in the assay with CP286 and with CP291 was “inactive” in each case. The Potency result in the assay with CP297, in the assay on CP305, in the assay on CP315, with CP325, in the assay with CP329 and in the assay with CP335 was “inactive” in each case. Moreover, the Potency entry in the assay on DFO2036, in the assay on DIV14, in the assay with DIV17, in the assay on DIV30, in the assay with Dd2 and with ECU was “inactive” in each case. Further, the Potency entry with FAB9 and with GB4 was “inactive” throughout.
Turning to `COc1ccccc1OCC(O)CN1CCN(CC(=O)Nc2c(C)cccc2C)CC1` (stereo not drawn), the Potency entry with CP265, with CP266, in the assay with CP268, in the assay with CP269, in the assay with CP286 and with CP291 was “inactive” in each case. Moreover, the Potency entry in the assay on CP297, in the assay on CP305, in the assay on CP315, in the assay on CP325, in the assay on CP329 and in the assay with CP335 was “inactive” throughout. Further, the Potency result with DFO2036, in the assay on DIV14, in the assay with DIV17, in the assay on DIV30, in the assay on Dd2 and in the assay on ECU was “inactive” throughout. Further, the Potency result in the assay on FAB9 and in the assay with GB4 was “inactive” throughout.
As to `CN(C)c1nc(N(C)C)nc(N(C)C)n1`, the Potency result in the assay on CP265, in the assay on CP266, with CP268, in the assay on CP269, with CP286 and in the assay on CP291 was “inactive” in each case. The Potency entry in the assay with CP297, in the assay with CP305, with CP315, with CP325, in the assay with CP329 and in the assay on CP335 was “inactive” throughout. Also, the Potency result in the assay on DFO2036, in the assay with DIV14, in the assay with DIV17, in the assay on DIV30, in the assay with Dd2 and in the assay with ECU was “inactive” in each case. For the same compound, the Potency entry in the assay with FAB9 and in the assay on GB4 was “inactive” in each case.
For `Cc1ccc(C(=O)Nc2ccc(S(=O)(=O)O)c3cc(S(=O)(=O)O)cc(S(=O)(=O)O)c23)cc1NC(=O)c1cccc(NC(=O)Nc2cccc(C(=O)Nc3cc(C(=O)Nc4ccc(S(=O)(=O)O)c5cc(S(=O)(=O)O)cc(S(=O)(=O)O)c45)ccc3C)c2)c1`, the Potency entry in the assay on CP265, with CP266, in the assay with CP268, in the assay on CP269, with CP286 and with CP291 was “inactive” each time. Also, the Potency result in the assay on CP297, with CP305, in the assay with CP315, with CP325, in the assay on CP329 and with CP335 was “inactive” each time. In addition, the Potency entry with DFO2036, in the assay with DIV14, in the assay with DIV17, in the assay on DIV30, in the assay on Dd2 and in the assay with ECU was “inactive” in each case. In addition, the Potency entry with FAB9 and in the assay on GB4 was “inactive” in each case.
`CN(C)C(=N)N=C(N)N`: the Potency result in the assay on CP265, in the assay on CP266, in the assay with CP286, in the assay on CP305, with CP325 and in the assay on CP329 was “inactive” in each case. For the same compound, the Potency result in the assay with CP335, in the assay with DFO2036, in the assay with Dd2, in the assay with ECU and with FAB9 was “inactive” in each case.
For `COc1nc(C)nc(Cl)c1NC1=NCCN1`, the Potency result in the assay on CP265, with CP268, in the assay on CP269, in the assay on CP286, in the assay on CP291 and in the assay with CP305 was “inactive” each time. The Potency result in the assay on CP315, in the assay on CP325, with CP329, in the assay with CP335, with DFO2036 and in the assay on DIV14 was “inactive” throughout. Moreover, the Potency entry with DIV17, with DIV30, with Dd2, in the assay with ECU, in the assay on FAB9 and with GB4 was “inactive” each time.
`CCCCc1oc2ccccc2c1C(=O)c1cc(I)c(OCCN(CC)CC)c(I)c1`: the Potency was 7.08 µM (active) with CP265; 11.2 µM (active) in the assay with CP286; 9.53 µM (active) with CP335; 7.57 µM (active) in the assay with DIV14; 13.5 µM (active) in the assay on DIV17; 8.49 µM (active) in the assay on DIV30. In addition, the Potency was 11.2 µM (active) in the assay on Dd2, 8.91 µM (active) with ECU and 9.53 µM (active) in the assay with GB4. Further, the Potency entry in the assay with CP266 and in the assay with CP315 was “inactive” each time.
For the compound `NCCS(=O)(=O)O`, the Potency result in the assay with CP265, with CP266, in the assay with CP268, with CP269, in the assay on CP286 and in the assay with CP297 was “inactive” in each case. Besides, the Potency entry in the assay on CP305, in the assay on CP325, with CP329, in the assay on CP335, in the assay with DFO2036 and in the assay on DIV14 was “inactive” each time. In addition, the Potency entry in the assay on DIV17, with DIV30, in the assay with Dd2, in the assay with ECU, in the assay on FAB9 and in the assay on GB4 was “inactive” each time.
As for `CS(=O)(=O)CCNCc1ccc(-c2ccc3ncnc(Nc4ccc(OCc5cccc(F)c5)c(Cl)c4)c3c2)o1`, the Potency result with CP265, in the assay with CP266, in the assay on CP269, in the assay on CP286, in the assay on CP291 and in the assay on CP305 was “inactive” each time. In addition, the Potency entry in the assay on CP315, with CP325, in the assay with CP329, in the assay with CP335, with DFO2036 and with DIV14 was “inactive” throughout. Moreover, the Potency result with DIV17, in the assay on DIV30, in the assay on Dd2, in the assay with ECU, in the assay on FAB9 and with GB4 was “inactive” in each case.
Regarding `CNCCCC12CCC(c3ccccc31)c1ccccc12`, the Potency entry with CP266, in the assay on CP268, with CP305, in the assay on CP315, in the assay with CP325 and in the assay with CP329 was “inactive” in each case. The Potency result in the assay with CP335, in the assay with DFO2036, in the assay with ECU and with FAB9 was “inactive” in each case. Also, the Potency in the assay on DIV17 was 10.7 µM (active); with GB4, 8.49 µM (active).
Regarding `CN1CCC(=C2c3ccccc3C=Cc3ccccc32)CC1`, the Potency result in the assay on CP265, in the assay with CP266, with CP286, with CP291, with CP297 and in the assay with CP305 was “inactive” each time. For the same compound, the Potency result with CP315, in the assay with CP325, in the assay on CP329, with DFO2036, in the assay with DIV30 and with ECU was “inactive” in each case. Further, the Potency result in the assay with FAB9 was “inactive”.
As to `CC[C@@]1(O)C(=O)OCc2c1cc1n(c2=O)Cc2cc3c(CN(C)C)c(O)ccc3nc2-1`, the Potency with CP265 was 6.31 µM (active); with CP286, 5.62 µM (active); with CP291, 4.78 µM (active); in the assay with CP297, 7.57 µM (active); with CP329, 6.75 µM (active); in the assay with CP335, 4.78 µM (active). The Potency in the assay with DFO2036 was 5.62 µM (active); in the assay with Dd2 it was 10 µM (active); with ECU, 3.98 µM (active); with GB4, 5.36 µM (active). Also, the Potency result in the assay on CP266 and in the assay with FAB9 was “inactive” throughout.
